These results are taken from PubChem BioAssay (NCATS).

Results filed as inconclusive are left out. A call without a number means that no potency is given here. Activity calls are given as the source filed them. Calls come from the whole dose curve; as a rule, active = well fitted curve in the direction sought with a large enough effect; inconclusive = small, poorly fitted or top-dose-only effect, or another doubt; inactive = no such curve, though single readings can be large; an effect the other way counts as inactive or inconclusive.

Sequence of Ubiquitin carboxyl-terminal hydrolase 1 (Homo sapiens) (O94782 whole entry, looked up): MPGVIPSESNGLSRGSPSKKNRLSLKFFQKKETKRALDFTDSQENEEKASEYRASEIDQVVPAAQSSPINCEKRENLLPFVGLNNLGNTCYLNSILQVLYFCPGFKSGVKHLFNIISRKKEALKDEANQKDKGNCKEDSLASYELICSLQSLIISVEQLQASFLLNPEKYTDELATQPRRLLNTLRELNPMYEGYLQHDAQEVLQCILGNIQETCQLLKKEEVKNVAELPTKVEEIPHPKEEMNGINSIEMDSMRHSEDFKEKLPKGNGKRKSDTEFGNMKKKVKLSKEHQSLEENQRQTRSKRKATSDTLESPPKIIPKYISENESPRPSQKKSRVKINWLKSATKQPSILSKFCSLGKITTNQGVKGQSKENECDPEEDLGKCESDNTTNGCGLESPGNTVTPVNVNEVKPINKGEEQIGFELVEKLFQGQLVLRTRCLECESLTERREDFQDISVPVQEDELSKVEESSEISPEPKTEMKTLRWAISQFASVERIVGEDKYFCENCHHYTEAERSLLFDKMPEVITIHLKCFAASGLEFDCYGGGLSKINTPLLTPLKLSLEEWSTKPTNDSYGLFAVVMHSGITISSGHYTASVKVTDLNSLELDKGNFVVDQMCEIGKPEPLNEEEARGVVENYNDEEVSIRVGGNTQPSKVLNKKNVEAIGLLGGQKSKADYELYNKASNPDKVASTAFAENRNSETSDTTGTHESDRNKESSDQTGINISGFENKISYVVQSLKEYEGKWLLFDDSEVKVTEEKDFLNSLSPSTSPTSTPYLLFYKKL

The first experiment deals with Ubiquitin carboxyl-terminal hydrolase 1 (Homo sapiens) (UniProt O94782). The experiment can be described thus: Inhibitors of USP1/UAF1: Pilot qHTS (AID 504865).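 Note: rhodamine fluorescence freed from ubiquitin-rhodamine substrate followed over time; top concentration of the series differs between compounds; nearly all actives have a fitted effect of over 35% in size.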 The following applies: purified USP1/UAF1, Ub-rhodamine cleavage fluorescence; series mostly up to 114 µM. The essentials:
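In 50mM HEPES pH 7.8 containing 0.5mM EDTA, 1mM TCEP, 0.1 mg/ml BSA and 0.01% Tween-20, 1nM USP1/UAF1 is exposed to compound for 15 min, then Ub-Rho (150nM final) is added and fluorescence is read over time.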
As to `COc1c2c(cc3c1OCO3)CC[N+](C)=C2`, the Potency result was “inactive”.
Same read-out and setting: then `O=C(O)C1=CCCN(CCOC(c2ccc(C(F)(F)F)cc2)c2ccc(C(F)(F)F)cc2)C1`, with “inactive”.
Take `Clc1ccccc1-c1cncnc1NCCc1cnc[nH]1`: the Potency result was “inactive”.
On the same count and under the same terms, then `C=C(C)c1cc2cc(C(C)=O)c(O)cc2o1`, with “inactive”.

Tested on in a further experiment: not listed separately
The experiment can be described thus: Primary qHTS for small molecule stabilizers of the endoplasmic reticulum resident proteome: Secreted ER Calcium Modulated Protein (SERCaMP) assay (AID 1508630). The following applies: SH-SY5Y GLuc-SERCaMP (Gaussia luciferase released on ER calcium loss) secretion, thapsigargin, luminescence; series mostly up to 38.4 µM. The essentials: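 GLuc-SERCaMP-expressing SH-SY5Y cells, pretreated 16 h with compound, are challenged with thapsigargin to empty ER calcium stores; after 4 h, coelenterazine is added directly to the medium and luminescence is imaged.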
For `CS(=O)(=O)N1CCC2(CCCN(Cc3ccncc3)C2)CC1`, the outcome was inactive.
The same measure, in the same setting: next, `c1ccc(CN2CC[C@@]3(CCCNC3)C2)cc1`: “inactive”; `O=C(c1ccncc1)N1CCC[C@@]2(CCN(Cc3nccs3)C2)C1`: “inactive”; `CCc1c(C(=O)OC)ncc2[nH]c3cc(OC)c(OC)cc3c12`: “inactive”.
The same measure, in the same setting: then `COc1c2c(cc3c1OCO3)CC[N+](C)=C2`, with “inactive”; and `c1cc(CN2CC3(CCNCC3)C2)ccn1`, with “inactive”; and `c1csc(CN2CC[C@@]3(CCCNC3)C2)n1`, with “inactive”.
Turning to `COC(=O)N1CCC2(CCCN(C)C2)CC1`, the outcome was inactive.
Still for that read-out and setting: then `O=C(O)C1=CCCN(CCOC(c2ccc(C(F)(F)F)cc2)c2ccc(C(F)(F)F)cc2)C1`, with “inactive”; and `c1ccc(CN2CCC3(CCNCC3)CC2)cc1`, with “inactive”.
Same read-out and setting: next, `Cc1noc(C)c1C(=O)N1CCC2(CCCN(CC(C)C)C2)CC1`: “inactive”.
The same measure, in the same setting: then `CN1CC[C@@]2(CCCN(C(=O)c3ccncc3)C2)C1`, with “inactive”.
Turning to `c1cnc(N2CCCC3(CCNCC3)C2)nc1`, the result was inactive.
Regarding `c1ccc(N2CC3(CCNCC3)C2)cc1`, the result was inactive.
The same measure, in the same setting: then `Clc1ccccc1-c1cncnc1NCCc1cnc[nH]1`, with “inactive”.
On the same count and under the same terms, then `CN1CC[C@@]2(CCCN(C(=O)Oc3ccccc3)C2)C1`, with “inactive”.
As to `c1csc(CN2CCC3(CCNCC3)CC2)n1`, the outcome was inactive.
The same measure, in the same setting: next, `O=C(Nc1ccccc1)N1CC[C@@]2(CCCN(C(=O)Oc3ccccc3)C2)C1`: “inactive”; `O=C(c1csnn1)N1CCC2(CC1)CN(Cc1ccncc1)C2`: “inactive”.
Still for that read-out and setting: then `CC(C)NC(=O)N1CC[C@@]2(CCCNC2)C1`, with “inactive”; and `CCCN1CCc2cc(O)cc3c2C1Cc1ccc(O)c(O)c1-3` (centres undefined), with “inactive”; and `c1ccc(N2CC3(CCNCC3)C2)nc1`, with “inactive”.
The same measure, in the same setting: next, `CC(C)NC(=O)N1CCC2(CC1)CCN(C(=O)Oc1ccccc1)CC2`: “inactive”.
Take `C=C(C)c1cc2cc(C(C)=O)c(O)cc2o1`: the outcome was inactive.
In the case of `CC(C)NC(=O)N1CCCC2(CCN(C(=O)Oc3ccccc3)CC2)C1`, the result was inactive.
On the same count and under the same terms, then `CN1CCCC2(CCN(C(=O)Oc3ccccc3)CC2)C1`, with “inactive”; and `CC(C)CN1CCC2(CC1)CCN(S(C)(=O)=O)CC2`, with “inactive”; and `CN1CCCC2(CCN(C(=O)c3csnn3)CC2)C1`, with “inactive”.
The same measure, in the same setting: next, `CC(C)CN1CCCC2(CCN(C(=O)c3ccncc3)CC2)C1`: “inactive”; `O=C(c1ccco1)N1CCC[C@@]2(CCN(Cc3ccncc3)C2)C1`: “inactive”; `O=C(Nc1ccccc1)N1CC2(CCN(C(=O)Oc3ccccc3)CC2)C1`: “inactive”.
`CC(C)CN1CC[C@@]2(CCCN(C(=O)c3ccncc3)C2)C1`: the result was inactive.
In the case of `Cc1noc(C)c1C(=O)N1CCC[C@@]2(CCN(CC(C)C)C2)C1`, the outcome was inactive.
On to `CC(C)CN1CC2(CCN(C(=O)Oc3ccccc3)CC2)C1`, for which the result was inactive.
In the case of `O=C(Oc1ccccc1)N1CCC2(CCCN(Cc3ccccc3)C2)CC1`, the outcome was inactive.
For `N#Cc1cccc(NC(=O)N2CC3(CCN(C(=O)Oc4ccccc4)CC3)C2)c1`, the result was inactive.
The same measure, in the same setting: next, `O=C(c1cnccn1)N1CCC2(CC1)CN(Cc1ccncc1)C2`: “inactive”; `O=C(Oc1ccccc1)N1CCC2(CC1)CN(Cc1ccncc1)C2`: “inactive”.
With `CN1CCCC2(CCN(C(=O)c3ccco3)CC2)C1`, the outcome was inactive.
In the case of `O=C(Nc1cccc(F)c1)N1CC2(CCNCC2)C1`, the outcome was inactive.
